Experiment [1] deals with W2. The experiment can be described thus: qHTS profiling for inhibitors of Plasmodium falciparum proliferation (AID 504749). Further: potency means the concentration at half of the fitted maximal effect. The following applies: P. falciparum in erythrocytes, SYBR Green DNA, 72 h; series mostly up to 28.7 µM. The method in brief:
(§1)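 Fluorescence of SYBR Green-bound parasite DNA, read at 485/535 nm, served as the growth measure. Infected erythrocytes were cultured with compound 72 h; artemisinin (0.29 uM) and DMSO wells defined the normalization range.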

For experiment [2], the system named is CRL-7250. Put plainly: Cytotoxic Profiling of Annotated Libraries Using Quantitative High-Throughput Screening (AID 1296008). Further: potency means the concentration at half of the fitted maximal effect. On max response: on the % scale 0 is the no-effect control and ±100 the full control effect. The following applies: Five cell lines viability, CellTiter-Glo ATP luminescence, 48-72 h; max response: stronger effect = lower value. The method in brief: (§2)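 Compounds were pin-transferred onto cells and incubated 48 or 72 hr at 37 degree Celsius, 95% humidity. CellTiter-Glo was added, plates sat 10 min at room temperature, then ATP-coupled luminescence was imaged as the viability read-out.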

In experiment [3] the test system is HaCat. The description is as above. The following applies: Five cell lines viability, CellTiter-Glo ATP luminescence, 48-72 h; max response: stronger effect = lower value. The method in brief:
as §2

For experiment [4], the system named is NIH3T3. Described as above. The conditions noted are these: Five cell lines viability, CellTiter-Glo ATP luminescence, 48-72 h; max response: stronger effect = lower value. In a few lines: as §2
Experiment [5] concerns HACAT. The experiment can be described thus: qHTS assay to identify novel small-molecules to repurpose for Merkel cell carcinoma treatment (AID 1296009). The following applies: MCC and control cell lines, CellTiter-Glo viability, 72 h; at 44.8 µM (top of the series) unless noted. The method in brief:
(§3)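 Luminescence from CellTiter-Glo, read 10 min after addition at room temperature, reported viability following a 72 hr, 37 degree celsius treatment with NPC or MIPE compounds in titration; values normalized to plate controls.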

For experiment [6], the system named is TAB113. Put plainly: qHTS profiling for inhibitors of Plasmodium falciparum proliferation (AID 504749). Further: potency means the concentration at half of the fitted maximal effect. The following applies: P. falciparum in erythrocytes, SYBR Green DNA, 72 h; series mostly up to 28.7 µM. The method in brief: as §1
For experiment [7], the system named is TAB165. The experiment is described as above. The following applies: P. falciparum in erythrocytes, SYBR Green DNA, 72 h; series mostly up to 28.7 µM. In a few lines:
as §1

Experiment [8] relates to KB-3-1. Put plainly: Cytotoxic Profiling of Annotated Libraries Using Quantitative High-Throughput Screening (AID 1296008). Further: potency means the concentration at half of the fitted maximal effect. On max response: on the % scale 0 is the no-effect control and ±100 the full control effect. The conditions noted are these: Five cell lines viability, CellTiter-Glo ATP luminescence, 48-72 h; max response: stronger effect = lower value. In a few lines:
as §2

In experiment [9] the test system is HEK293. The description is as above. The following applies: Five cell lines viability, CellTiter-Glo ATP luminescence, 48-72 h; max response: stronger effect = lower value. The method in brief: as §2
Experiment [10] relates to HEK293T. The experiment can be described thus: qHTS assay to identify novel small-molecules to repurpose for Merkel cell carcinoma treatment (AID 1296009). The following applies: MCC and control cell lines, CellTiter-Glo viability, 72 h; at 44.8 µM (top of the series) unless noted. In a few lines:
as §3

Molecules are shown by their SMILES. Results filed as inconclusive are left out. Active and inactive are the calls of the source. The call rests on the fitted dose curve; in most records, active means well fitted inhibition curve with a large enough effect; inconclusive means small, poorly fitted or top-dose-only effect; inactive means flat fitted curve, though single readings scatter.
Further: nearly all actives have a fitted effect of over 60% in size.

As for `CCC(=O)c1ccc2c(c1)N(CCCN(C)C)c1ccccc1S2`, the Potency in experiment [1] was 3.01 µM (active). The results for the max response in [2] and in experiment [4] were -1.9% (inactive) and -21.3% (inactive), respectively. For the same molecule, the molecule was called inactive in [3] and in experiment [5].

`CCn1ccnc1CC1COc2ccccc2O1` (stereo not given): the Potency result in experiment [6] and in experiment [7] was “inactive” throughout. Moreover, the max response in experiment [2] is -3.72% (inactive); in experiment [3], 2.89% (inactive); in [8], 19.9% (inactive); in [4], -3.18% (inactive).

Consider `OC(CCN1CCCCC1)(c1ccccc1)C1CCCCC1` (stereo not given), for which the Potency result in experiment [6] and in experiment [7] was “inactive” in each case. In addition, the Potency in [1] was 6.01 µM (active). Further, the outcome in [2], in experiment [3] and in [5] was inactive. For the same molecule, the max response in experiment [8] is -15.6% (inactive); in experiment [4], -0.663% (inactive).

As to `CCCCCCCC/C=C\CCCCCCCC(=O)NCc1ccc(O)c(OC)c1`, in [7], the Potency was 8.91 µM (active). The max response is -0.832% (inactive) in [2] and -24.7% (inactive) in [4]. Also, the result in experiment [3] and in experiment [5] was inactive.

In the case of `CC(N=C(NC#N)Nc1ccncc1)C(C)(C)C` (stereo not given), the Potency entry in experiment [6], in experiment [7] and in experiment [1] was “inactive” throughout. In addition, the molecule was called inactive in experiment [2], in experiment [3] and in [5]. In experiment [4], the max response was 0.852% (inactive).

As to `Nc1nc(N)c2nc(-c3ccccc3)c(N)nc2n1`, the Potency entry in [6] and in experiment [7] was “inactive” throughout. Further, the max response was -19.7% (inactive) in experiment [2], -19.1% (inactive) in experiment [3] and -2.1% (inactive) in [8].

With `CCCCNc1c(C(=O)OCC)c(C)nc2c1cnn2CC`, the Potency entry in experiment [6] is “inactive”. Besides, the max response in [2] is -21.3% (inactive); in experiment [3] it was -1.24% (inactive); in [8] it was 1.34% (inactive).

Regarding `CCCC(C(=O)OCCN(CC)CC)(c1ccccc1)c1ccccc1`, the Potency is 10 µM (active) in experiment [6] and 7.57 µM (active) in [1]. Besides, the max response in experiment [2] was -17.9% (inactive); in experiment [3], -7.15% (inactive); in experiment [8], -8.71% (inactive); in experiment [4] it was -27.5% (inactive).

With `CN/C(=C\[N+](=O)[O-])NCCSCc1ccc(CN(C)C)o1`, the max response in experiment [9] is 0.484% (inactive); in experiment [8], 15% (inactive); in experiment [4], -4.45% (inactive). Moreover, the call in [3] and in experiment [5] was inactive.

`C[N+](C)(C)CCOC(N)=O`: the Potency result in experiment [6], in experiment [7] and in experiment [1] was “inactive” throughout. In addition, the max response in [2] was 1.41% (inactive); in [4], -0.0921% (inactive). The outcome in [9] and in experiment [10] was inactive.

Consider `O=C(CCCN1CCC(O)(c2cccc(C(F)(F)F)c2)CC1)c1ccc(F)cc1`, for which the Potency in experiment [6] was 12.6 µM (active); in experiment [7], 7.94 µM (active); in [1] it was 2.69 µM (active). The max response is -19.1% (inactive) in experiment [2], 0.0234% (inactive) in experiment [3] and -16.4% (inactive) in [8].

Turning to `c1cc(CN2CCCCC2)cc(OCCCNc2nc3ccccc3s2)c1`, the Potency in experiment [7] was 3.98 µM (active); in [1] it was 4.78 µM (active). The max response is -17.3% (inactive) in experiment [2] and -9.4% (inactive) in experiment [8]. Besides, the call in experiment [3] and in experiment [5] was inactive.

As for `Brc1c(NC2=NCCN2)ccc2nccnc12`, the Potency in experiment [1] is 5.36 µM (active). For the same molecule, the max response in experiment [2] is -13% (inactive); in experiment [9], -12.5% (inactive); in experiment [8], -13.6% (inactive); in experiment [4] it was -5.35% (inactive).

Turning to `Cc1nc2sccn2c(=O)c1CCN1CCC(=C(c2ccc(F)cc2)c2ccc(F)cc2)CC1`, in [7], the Potency was 12.6 µM (active). In addition, the outcome in experiment [2] was inactive. Also, the max response is -3.76% (inactive) in [3], -12.7% (inactive) in experiment [8] and -6.97% (inactive) in experiment [4].

As for `CNCCC(Oc1ccccc1OC)c1ccccc1` (stereo not given), the results for the Potency in experiment [7] and in experiment [1] were 11.2 µM (active) and 4.26 µM (active), respectively. Moreover, the max response in experiment [2] is -0.295% (inactive); in experiment [3], 1.07% (inactive); in [8] it was 0.271% (inactive); in experiment [4] it was -6.28% (inactive).

`CCOC(=O)C1=C(C)NC(C)=C(C(=O)OC)C1c1cccc([N+](=O)[O-])c1` (stereo not given): the Potency in [7] was 10 µM (active). For the same molecule, the outcome in [2], in [3] and in [5] was inactive. Moreover, the max response in experiment [8] is -12.8% (inactive); in experiment [4] it was -0.464% (inactive).

`O=c1[nH]c(=O)n([C@H]2C[C@H](O)[C@@H](CO)O2)cc1Br`: the Potency result in [6], in experiment [7] and in [1] was “inactive” in each case. Also, the max response in experiment [2] was 0.0744% (inactive); in experiment [3], 2.47% (inactive); in experiment [8] it was 2.61% (inactive); in experiment [4], 1.37% (inactive).

For the molecule `CCc1c(C)[nH]c2c1C(=O)C(CN1CCOCC1)CC2` (stereo not given), the call in experiment [2] and in experiment [4] was inactive. In addition, the max response in experiment [9] was -11.2% (inactive).

On to `CN(C)CC/C=C1\c2ccccc2COc2ccccc21`, for which the Potency in experiment [1] was 1.2 µM (active). For the same molecule, the max response is -15.2% (inactive) in experiment [2], 4.58% (inactive) in experiment [8] and 0.829% (inactive) in experiment [4]. The result in experiment [3] and in experiment [5] was inactive.

Turning to `CN(C)CCCN1c2ccccc2Sc2ccccc21`, in experiment [1], the Potency is 0.572 µM (active). For the same molecule, the max response in experiment [2] was 0.274% (inactive); in experiment [8], -0.491% (inactive); in experiment [4], -1.44% (inactive). Besides, the call in experiment [3] and in experiment [5] was inactive.

Turning to `OCCN1CCN(CCCN2c3ccccc3C=Cc3ccccc32)CC1`, the results for the Potency in experiment [6], in experiment [7] and in experiment [1] were 6.31 µM (active), 5.62 µM (active) and 1.51 µM (active), respectively. Moreover, the molecule was classed as inactive in experiment [2], in [3], in experiment [4] and in [5].

Take `CN1CCN(C2=Nc3ccccc3Oc3ccc(Cl)cc32)CC1`: the Potency entry in experiment [6] and in experiment [7] was “inactive” each time. In addition, the outcome in [2] was inactive. Further, the max response is -5.97% (inactive) in [3] and -11% (inactive) in experiment [4].

In the case of `CN(C(=O)CCCOc1ccc2[nH]c(=O)ccc2c1)C1CCCCC1`, in experiment [6], the Potency result is “inactive”. Further, the max response in [8] was -8.72% (inactive); in [4], -24.3% (inactive).

Regarding `CCOC(=O)C1=C(C)NC(C)=C(C(=O)OC)C1c1cccc(Cl)c1Cl` (stereo not given), the Potency result in experiment [6] is “inactive”. Moreover, the outcome in [3] and in [5] was inactive. The max response in experiment [8] was -8.74% (inactive).

In the case of `OCCN1CCN(CC/C=C2/c3ccccc3Sc3ccc(C(F)(F)F)cc32)CC1`, the Potency in experiment [6] is 11.2 µM (active); in experiment [7], 10 µM (active); in experiment [1] it was 1.9 µM (active). Further, the max response in [3] was -11.5% (inactive).

For `CC(C)COCC(CN(Cc1ccccc1)c1ccccc1)N1CCCC1` (stereo not given), in experiment [6], the Potency entry is “inactive”. Further, the Potency is 18.8 µM (active) in [9] and 26.6 µM (active) in experiment [4]. Also, the max response in [8] was -4.17% (inactive).

Consider `CNCCCN1c2ccccc2CCc2ccccc21`, for which the result in experiment [3] and in experiment [5] was inactive. Besides, the max response in [8] is -3.48% (inactive).

For `CCN(CC)CCOCCOC(=O)C1(c2ccccc2)CCCC1`, the Potency in experiment [6] was 11.2 µM (active); in experiment [7], 8.91 µM (active); in experiment [1], 0.953 µM (active). In addition, the outcome in experiment [5] was inactive.

With `C[N+](C)(C)CCCCCCCCCC[N+](C)(C)C`, the Potency was 2.82 µM (active) in [6], 3.16 µM (active) in experiment [7] and 4.78 µM (active) in experiment [1].

For `NC1=NCC2c3ccccc3Cc3ccccc3N12` (stereo not given), the Potency entry in [6], in experiment [7] and in experiment [1] was “inactive” throughout. Besides, the results for the max response in experiment [3], in [8] and in experiment [4] were -7.94% (inactive), -4.43% (inactive) and -2.29% (inactive), respectively.

With `CN(C)CC[C@@H](c1ccc(Br)cc1)c1ccccn1`, the Potency in [1] was 0.849 µM (active). Also, in [5], the call was inactive.

For `CC(C)(C)c1ccc(C(=O)CCCN2CCC(OC(c3ccccc3)c3ccccc3)CC2)cc1`, the Potency is 7.94 µM (active) in experiment [7], 4.78 µM (active) in experiment [1] and 8.41 µM (active) in experiment [9].

For `CC[N+](C)(C)c1cccc(O)c1`, the Potency result in experiment [6], in experiment [7] and in experiment [1] was “inactive” in each case.

Regarding `O=C1NCN(c2ccccc2)C12CCN(CCCC(c1ccc(F)cc1)c1ccc(F)cc1)CC2`, the Potency in [6] was 12.6 µM (active); in experiment [7] it was 3.55 µM (active); in experiment [1] it was 2.39 µM (active); in [9] it was 10.6 µM (active).

In the case of `CC(C)NCC(O)c1cc(O)cc(O)c1` (stereo not given), in [5], the molecule was called inactive.

The values are drawn from PubChem BioAssay (NCATS).
